# Experimental data reported in PubChem BioAssay (NCI).
# Compounds without any hit were thinned out: in the full panel of roughly 83,000, 20% have a hit.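 How to read the values: 0–100, growth inhibition (40 = 60% inhibited); 0, no net growth; -100 to 0, cell death (-40 = 40% of starting cells died; -100 = all dead).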 Unmarked numbers belong to inactive results. Activity calls are given as the source filed them. How the source made its calls: active means growth percent below 10; inactive means the rest.
# Key:
# Test in all cases: NCI-60 one-dose screen, 48 h (100 = growth as untreated, 0 = no growth, -100 = all killed)
# Conditions in all cases: 10 µM unless noted
# DU-145 prostate = test system: DU-145 prostate
# K-562 leukemia = test system: K-562 leukemia
# MALME-3M melanoma = test system: MALME-3M melanoma
# MDA-MB-231 breast = test system: MDA-MB-231 breast
# RXF 393 renal = test system: RXF 393 renal
# SF-268 CNS = test system: SF-268 CNS
# SF-295 CNS = test system: SF-295 CNS
# SF-539 CNS = test system: SF-539 CNS
# UACC-257 melanoma = test system: UACC-257 melanoma
# M14 melanoma = test system: M14 melanoma
Compound,growth (DU-145 prostate),growth (K-562 leukemia),growth (MALME-3M melanoma),growth (MDA-MB-231 breast),growth (RXF 393 renal),growth (SF-268 CNS),growth (SF-295 CNS),growth (SF-539 CNS),growth (UACC-257 melanoma),growth (M14 melanoma)
CCOC(=O)c1sc2ncc(-c3ccc(C)cc3)n2c1C,97.5%,79.4%,84.2%,85.6%,107%,106%,96.7%,93.8%,98.3%,87.1%
Cc1cccc2c3c(sc12)C(c1ccc(Cl)cc1)C(C#N)=C(/N=C/c1ccc(Cl)cc1)O3 (stereo not given),20.1%,8.84% (active),56.6%,28.5%,-15.3% (active),44.6%,1.19% (active),-13.7% (active),65.1%,4.4% (active)
c1ccc(Cc2nn3cc(-c4ccccc4)nc3s2)cc1,99%,93.8%,111%,109%,129%,98%,97.8%,106%,108%,90.3%
Cc1cc2nc3cc(C)c(N)cc3[n+](-c3ccccc3)c2cc1N,72.9%,32.4%,48.7%,90.3%,91.7%,24%,34.5%,50.5%,32.6%,89.5%
Cc1nc2ccccc2c(/C=C/c2ccc(Cl)cc2)c1C(=O)/C=C/c1ccc(C(F)(F)F)cc1,-83.7% (active),-7.8% (active),-74.1% (active),-50.5% (active),-85.9% (active),-53.5% (active),-88.2% (active),-90.5% (active),-37% (active),-38.6% (active)
O=c1c2cc(F)ccc2sc2c(NCCCNCCO)nc3ccc(F)cc3c12,37.4%,-33.5% (active),85.5%,-7.79% (active),63%,51.8%,98.6%,63.9%,94%,8.53% (active)
Nc1nc(-c2cccc3ccccc23)cc2ccccc12,7.32% (active),-43.8% (active),82.2%,20.7%,-4.3% (active),23.7%,-50.2% (active),-35.9% (active),56.6%,-29.5% (active)
O=c1c2cc(F)ccc2sc2c(N3CCNCC3)nc3ccccc3c12,-31.5% (active),-38.2% (active),84.8%,-29.1% (active),58.1%,55.1%,92.1%,29.8%,92.1%,-52.7% (active)
CCCC1CCC(O)(C(C)(O)C(=O)NC2C(=O)N3NCCCC3C(=O)N(O)C(C)C(=O)N3NCCCC3C(=O)N3NCC(O)CC3C(=O)NC(C)C(=O)OC2C(C)C)OC1CC (stereo not given),-99% (active),-61.6% (active),-71.7% (active),-66.3% (active),-54.3% (active),-82.1% (active),-85.3% (active),-95.1% (active),-83.3% (active),-60.9% (active)
CCCCn1c(-c2ccc(-c3nc(-c4ccc(Cl)cc4)no3)cc2)nc(-c2ccccc2)c1-c1ccccc1,93.4%,58.9%,92%,79.9%,101%,95.5%,79%,85.5%,97.8%,94.4%
COc1ccc(C(=O)N=Nc2c(O)n(C)c3ccccc23)cc1,108%,89.3%,103%,85.2%,100%,95.8%,101%,89.8%,106%,101%
COc1ccn2c(C(C)=O)cc(C(=O)c3ccc4c(c3)Sc3ccccc3N4)c2c1,-18.3% (active),7.02% (active),85.9%,-17.2% (active),51.9%,22.2%,13.9%,-11.8% (active),52%,9.58% (active)
O=CN(SSN(C=O)C1CCCCC1)C1CCCCC1,115%,52.3%,73.9%,102%,12.4%,103%,105%,102%,124%,92.7%
Cc1nc(NC(=O)COc2ccc(/C=C3\Cc4ccc(Cl)cc4C3=O)cc2)sc1C,112%,106%,238%,93.7%,135%,119%,110%,101%,110%,114%
